Measured values published in PubChem BioAssay AID651640 (Broad Institute, 2012).
The campaign covered roughly 350,000 compounds. About 6,000 (1.7%) were called active. Roughly 5% stayed inconclusive and do not appear here. No stated cut-off is given here; in the data, active means CPE inhibition above about 20% (passing the limit was not always enough); inconclusive means no clear call, values can overlap the other calls; tested in BHK-21 cells. The entries come from a sample that favours actives as a whole.

Assay: inhibitors of DENV2 cytopathic effect, primary screen, cell-based, plate reader, single concentration (AID 651640);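 further: 0% = median of neutral control wells and 100% = median of positive control wells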
Conditions: DENV2-infected cells, cytopathic effect rescue, at 9.99 µM, hits give high values

CPE inhibition, active:
CN(C)C(=O)c1cccc(-c2ccc(C3[C@H]4CNC[C@@H]3N4C(=O)Nc3ccccc3F)cc2)c1 (some centres undefined) 23.3%, OC[C@H]1[C@H](c2ccc(-c3ccccc3F)cc2)[C@H]2CN(Cc3cncnc3)CCCCN21 45.6%, C[C@H]1CCCCO[C@H](CN(C)C(=O)NC2CCCCC2)[C@@H](C)CN([C@@H](C)CO)C(=O)c2cc(NC(=O)Nc3ccc4c(c3)OCO4)ccc2O1 34.9%, COc1ccc(NC(=O)N(C)C[C@H]2OCCCC[C@H](C)Oc3ccc(NC(=O)c4ccncc4)cc3C(=O)N([C@H](C)CO)C[C@@H]2C)cc1 21.4%, Cc1cc(NS(=O)(=O)c2ccc(NC(=S)NC(=O)c3ccc(F)cc3Cl)cc2)no1 78.9%, CCOC(=O)[C@H]1[C@H]2COc3ccccc3[C@@H]2N2C(=O)CN(Cc3ccccc3)C(=O)[C@@]12C 95%, C[C@@H]1CN([C@@H](C)CO)C(=O)Cc2cc(NC(=O)Nc3ccc(F)cc3)ccc2O[C@@H]1CN(C)S(=O)(=O)c1ccccc1 76.2%, [N-]=[N+]=Nc1ccccc1C[C@@]1(C(=O)NCc2ccccc2)N=C(c2ccc(OCCCO)cc2)O[C@@H]1c1ccccc1 33.8%, C[C@H](CO)N1C[C@H](C)[C@H](CN(C)S(C)(=O)=O)Oc2ncc(C3=CCCC3)cc2C1=O 32.1%

CPE inhibition, inactive:
CN(C)C(=O)c1cccc(-c2ccc3c(c2)[C@@H]2[C@@H](CCN2Cc2nccs2)[C@@H](CO)N3)c1 -14%, COC(=O)N1Cc2ccnnc2CC1c1ccccc1Br (centres undefined) -2.73%, CCC(CO)Oc1cc(NC(=O)c2cccc3ccccc23)c2ncn(C(C)C)c2c1 (centres undefined) -11.1%, O=C(Cc1ccncc1)Nc1ccc2c(c1)[C@@H]1C[C@H](CC(=O)N3CCCCC3)O[C@H](CO)[C@@H]1O2 -1.67%, CCCN1C[C@@H](C)[C@@H](OC)CN(C)C(=O)c2cc(NC(=O)c3ccccc3)ccc2OC[C@H]1C -10.4%, COc1cccc(S(=O)(=O)Nc2ccc3c(c2)C(=O)N(C)C[C@@H](OC)[C@@H](C)CN[C@@H](C)CO3)c1 2.43%, CNC(=O)C[C@@H]1CC[C@@H]2[C@@H](COc3ccc(NC(=O)c4ccc(F)cc4)cc3C(=O)N2C)O1 -2.03%, C[C@@H]1CCCCO[C@@H](CN(C)S(=O)(=O)c2cn(C)cn2)[C@H](C)CN([C@@H](C)CO)C(=O)c2cc(NC(=O)Nc3ccccc3)ccc2O1 -1.09%, COc1ccccc1-c1cn(CC[C@@H]2CC[C@H](NC(=O)c3ccccc3F)[C@H](CO)O2)nn1 4.94%, c1ccc(-c2ccc(C3[C@@H]4CN(Cc5cccnc5)C[C@H]3N4)cc2)cc1 (some centres undefined) -24.3%, COc1ccc(-c2cn(CC[C@@H]3CC[C@@H](NC(=O)CCN4CCCCC4)[C@@H](CO)O3)nn2)cc1 -1.31%, COc1ccc(S(=O)(=O)N(C)C[C@@H]2Oc3ccc(NC(=O)Cc4ccccc4)cc3CC(=O)N([C@@H](C)CO)C[C@H]2C)cc1 -3.88%, CCN(C[C@H]1[C@H](c2ccc(-c3ccccc3)cc2)[C@H](CO)N1CC1CC1)C(C)=O -11.4%, C[C@H]1CN([C@@H](C)CO)S(=O)(=O)c2ccc(C#Cc3cccc(F)c3)cc2O[C@@H]1CN(C)S(=O)(=O)c1cn(C)cn1 -0.538%, COc1ccc(NC(=O)N[C@@H]2CC[C@H](CCn3cc(-c4ccc(OC)cc4)nn3)O[C@@H]2CO)cc1 3.46%, CN1CCN(C(=O)c2cc3c(c(-c4cccc(-c5ccc(C(=O)N(C)C)cc5)c4)n2)[C@@H](CCO)N([S@](=O)C(C)(C)C)C3)CC1 1.85%, C[C@H](CO)N1C[C@H](C)[C@@H](CN(C)C(=O)c2ccncc2)Oc2ncc(-c3ccncc3)cc2C1=O 0.501%, C[C@@H]1CN([C@H](C)CO)C(=O)c2cc(NC(=O)Nc3ccc4c(c3)OCO4)ccc2O[C@H]1CN(C)C(=O)Nc1ccccc1 6.05%, COc1cccc(CNC(=O)CCN2C(=S)NC(C)(C)CC2C)c1 (centres undefined) 8.33%, COc1ccc(C(=O)NCCSc2ccccc2C)cc1 -6.82%, COCC#Cc1ccc2c(c1)O[C@H](CN(C)C(=O)CN(C)C)[C@@H](C)CN([C@H](C)CO)S2(=O)=O -5.36%, C[C@H](CO)N1C[C@H](C)[C@H](CN(C)C)Oc2cc(C#Cc3ccccc3F)ccc2S1(=O)=O -8.31%, O=C(C[C@@H]1C=C[C@H](NC(=O)CCN2CCCCC2)[C@H](CO)O1)NCc1ccc(Cl)c(Cl)c1 0.258%, O=C(CN1CCOCC1)N1CCCCN2[C@@H](CO)[C@H](c3ccc(-c4ccccc4)cc3)[C@@H]2C1 -4.15%, CO[C@@H]1CN(C)C(=O)c2cc(NC(=O)C3CCCC3)ccc2OC[C@H](C)N(C)C[C@@H]1C 4.63%, C[C@@H]1CCCCO[C@@H](CN(C)C(=O)NC2CCCCC2)[C@@H](C)CN([C@H](C)CO)C(=O)c2cc(NC(=O)CCC(F)(F)F)ccc2O1 -1.91%, C[C@@H]1CCCCO[C@@H](CN(C)C(=O)Cc2ccccc2)[C@H](C)CN([C@@H](C)CO)C(=O)c2cc(NC(=O)Nc3ccc4c(c3)OCO4)ccc2O1 -20.6%, COc1ccc(CNC(=O)COC(=O)CCS(=O)(=O)c2ccc(C)cc2)cc1OC -2.46%, C[C@@H]1CN([C@H](C)CO)C(=O)c2cc(NC(=O)Cc3ccccc3)ccc2O[C@H]1CN(C)S(=O)(=O)c1cn(C)cn1 0.292%, C[C@@H]1CCCCO[C@@H](CN(C)S(=O)(=O)c2cccs2)[C@@H](C)CN([C@@H](C)CO)C(=O)c2cc(NS(=O)(=O)c3ccc(F)cc3)ccc2O1 -8.5%, O=C(C[C@@H]1C[C@@H]2c3cc(NC(=O)NC4CCCC4)ccc3O[C@@H]2[C@H](CO)O1)NCC(F)(F)F 7.08%, COCC(=O)N1CC2(C1)[C@@H](c1ccc(-c3cccc(F)c3)cc1)[C@@H](CO)N2C(=O)COC -4.52%, CC(=O)N(C)C[C@@H]1Oc2ncc(C#CCc3ccccc3)cc2C(=O)N([C@H](C)CO)C[C@H]1C 13.5%, CCCN(C)C[C@H]1Oc2ncc(-c3ccccc3OC)cc2C(=O)N([C@H](C)CO)C[C@H]1C 1.17%, COc1ccc2c3c([nH]c2c1)[C@@H](CO)N(Cc1cc(F)ccc1F)CC31CN(C(=O)C2CCC2)C1 -7.65%
